Inconclusive results are not listed. The source made the active and inactive calls. Calls follow the shape of the dose curve; as a rule, active = well fitted inhibition curve with a large enough effect; inconclusive = small, poorly fitted or top-dose-only effect; inactive = no such curve, though single readings can be large or run the other way.
molecular target: RecQ-like DNA helicase BLM (Homo sapiens) (UniProt P54132); assay: qHTS Validation Assay for Inhibitors of Bloom's syndrome helicase (BLM) (AID 2364); conditions: BLM helicase DNA unwinding, fluorescence, in vitro; series mostly up to 57.1 µM; activity change, negative = inhibition: at the top concentration
From the text: Survival of cells and the faithful propagation of the genome depend on elaborate mechanisms of detecting and repairing DNA damage. Treatment of advanced cancer relies on radiation therapy or chemotherapy, which kill cancer cells by causing extensive DNA damage. It is often found, that cancer cells develop resistance to therapy through enhanced activity of DNA repair functions; this has led to an increased interest in developing drugs that interfere with DNA repair, which could sensitize cancer cells to conventional therapy.
This validation qHTS assay pertains to human BLM, which is important in resolving abnormal DNA structures formed during replication or homologous recombination. Shutting down the expression of BLM leads to chromosomal instability and higher radiation sensitivity in cultured cells.
The validation assay was a fluorescence quenching based kinetic qHTS for BLM Helicase DNA unwinding. The activity was measured as ATP-dependent separation of a 20-bp DNA duplex extended by 30-nt single-stranded tails (forked duplex). The forked DNA substrate was tagged with rhodamine fluorophore (carboxytetramethyl rhodamine, TAMRA) and BHQ-2 (Black Hole Quencher 2) dark quencher. Strand separation results in an increase in the fluorescence of TAMRA (excitation 525 nm, emission 598 nm). This substrate construct operates in a red-shifted region where very few compound library members have been noted to fluoresce (PubChem AIDs 593 and 594). An additional feature of the assay is the inclusion of 2.5 ug/ml poly (dIdC), to reduce interference by compounds such as DNA intercalators, a major source of false inhibitors.
Ian Hickson, University of Oxford
Opher Gileadi, Structural Genomics Consortium, University of Oxford
Screening Center PI: Austin, C.P.
Screening Center: NIH Chemical Genomics Center [NCGC]
Three uL of reaction buffer (25 mM Tris-HCl (pH 8.0), 5 mM NaCl, 2 mM MgCl2, 1mM DTT, 0.01% Tween- 20, and 2.5 ug/ml poly(dI-dC), including enzyme (50 nM BLM), were dispensed into a 1536-well Greiner black assay plate via solenoid-valve based nanoliter dispensers. Compounds (23 nl each in columns 5-48) and control (23 nl each in column 2 as dose-response) were transferred via a Kalypsys pintool equipped with a 1536-pin array. The plates were incubated for 15 min at room temperature, and then 1 ul of substrates (200 nM DNA and 2 mM ATP, final concentrations) was added to start the reaction. The plate was transferred into a ViewLux high-throughput CCD imager where the reaction progress was measured in a discontinuous kinetic mode (two reads spaced 2 hours apart, with intermediate room temperature incubation of the covered assay plate) by using standard red-fluorescence optics (excitation filter 525 nm, emission filter 598 nm). Enzyme-free and vehicle (DMSO) controls were included for signal normalization.
Potency is read from the fitted curve at half-maximal effect.

RecQ-like DNA helicase BLM (Homo sapiens), sequence (P54132 whole entry, looked up): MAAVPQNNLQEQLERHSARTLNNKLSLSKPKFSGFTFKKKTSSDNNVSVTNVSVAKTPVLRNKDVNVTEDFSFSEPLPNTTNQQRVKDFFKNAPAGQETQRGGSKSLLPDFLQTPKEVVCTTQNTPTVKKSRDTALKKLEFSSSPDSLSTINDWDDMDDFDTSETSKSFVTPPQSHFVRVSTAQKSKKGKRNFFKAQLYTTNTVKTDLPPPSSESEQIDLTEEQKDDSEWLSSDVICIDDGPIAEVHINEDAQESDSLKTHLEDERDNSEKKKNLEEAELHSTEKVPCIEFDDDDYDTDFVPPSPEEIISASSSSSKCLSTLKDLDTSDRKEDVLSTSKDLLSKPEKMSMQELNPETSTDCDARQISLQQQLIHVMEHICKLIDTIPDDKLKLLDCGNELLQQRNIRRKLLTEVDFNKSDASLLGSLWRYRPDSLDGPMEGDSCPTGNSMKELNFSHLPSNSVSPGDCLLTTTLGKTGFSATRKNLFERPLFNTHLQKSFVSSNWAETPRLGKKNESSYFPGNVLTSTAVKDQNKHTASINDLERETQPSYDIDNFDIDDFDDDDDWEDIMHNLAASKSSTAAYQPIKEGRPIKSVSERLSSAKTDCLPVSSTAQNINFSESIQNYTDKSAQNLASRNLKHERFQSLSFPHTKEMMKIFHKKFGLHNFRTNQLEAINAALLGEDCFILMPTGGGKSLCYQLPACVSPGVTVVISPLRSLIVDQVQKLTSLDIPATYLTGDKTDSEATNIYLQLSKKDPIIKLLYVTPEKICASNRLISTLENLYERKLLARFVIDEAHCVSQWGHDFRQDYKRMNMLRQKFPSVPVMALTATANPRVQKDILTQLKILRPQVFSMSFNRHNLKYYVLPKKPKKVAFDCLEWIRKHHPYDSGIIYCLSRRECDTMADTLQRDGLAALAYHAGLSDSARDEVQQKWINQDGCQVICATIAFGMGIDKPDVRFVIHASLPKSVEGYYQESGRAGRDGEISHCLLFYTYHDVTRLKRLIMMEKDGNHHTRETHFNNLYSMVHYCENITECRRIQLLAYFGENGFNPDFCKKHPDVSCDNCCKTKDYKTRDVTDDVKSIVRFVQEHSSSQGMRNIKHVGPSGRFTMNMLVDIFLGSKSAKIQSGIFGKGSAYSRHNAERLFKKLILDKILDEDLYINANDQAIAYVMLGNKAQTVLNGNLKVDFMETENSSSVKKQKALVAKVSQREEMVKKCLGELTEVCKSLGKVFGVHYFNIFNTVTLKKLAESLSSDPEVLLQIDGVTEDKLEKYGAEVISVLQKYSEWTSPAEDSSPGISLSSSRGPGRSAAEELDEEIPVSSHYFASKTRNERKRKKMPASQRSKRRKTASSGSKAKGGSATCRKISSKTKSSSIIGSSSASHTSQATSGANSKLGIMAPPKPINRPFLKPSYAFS

Row | SMILES | Potency | activity change, negative = inhibition
1 | O=c1c(O)c(-c2ccc(O)c(O)c2)oc2cc(O)cc(O)c12 | 28.2 µM (active) | –
2 | Nc1ccncc1 | – | -14% (inactive)
3 | Cc1ccc(S(=O)(=O)N[C@@H](CCCCN)C(=O)CCl)cc1 | – | -9.58% (inactive)
4 | c1ccc(C2CC2)c(OCC2=NCCN2)c1 | – | -6.44% (inactive)
5 | CC(C)NCC(O)COc1cccc2[nH]ccc12 (stereo unspecified) | – | -11.6% (inactive)
6 | CC[N+](CC)(CC)CC | – | -11% (inactive)
7 | CCCN1CCC[C@@H]2Cc3nc(N)ncc3C[C@H]21 | – | -6.68% (inactive)
8 | NCC(O)c1ccc(O)cc1 (stereo unspecified) | – | -6.24% (inactive)
9 | CCCC(C)(COC(N)=O)COC(=O)NC(C)C (stereo unspecified) | – | -6.2% (inactive)
10 | CC12CC3CC(C)(C1)CC(N)(C3)C2 | – | -7.01% (inactive)
11 | CNCCC(Oc1ccc(C(F)(F)F)cc1)c1ccccc1 (stereo unspecified) | – | -8.65% (inactive)
12 | CC(=O)[C@H]1CC[C@H]2[C@@H]3CC[C@H]4C[C@H](O)CC[C@]4(C)[C@H]3C(=O)C[C@]12C | – | -13.8% (inactive)
13 | COc1ccccc1N1CCNCC1 | – | -11.4% (inactive)
14 | CCC1(C2=NCCN2)Cc2ccccc2O1 (stereo unspecified) | – | -7.73% (inactive)
15 | O=c1[nH]c2ccccc2n1CCCN1CCC(n2c(=O)[nH]c3cc(Cl)ccc32)CC1 | – | -5.63% (inactive)
16 | COC[C@H]1OC(=O)c2coc3c2[C@@]1(C)C1=C(C3=O)C2CCC(=O)[C@@]2(C)C[C@H]1OC(C)=O (stereo partly specified) | – | -8.07% (inactive)

Reference: PubChem BioAssay (NCATS)
